Results taken from PubChem BioAssay (EPA / NIEHS).
Inconclusive results are not listed. Activity calls are given as the source filed them. How the source made its calls, unless noted: active means hit-call score of the fitted dose curve at least 0.9, where 1 is the maximum; inconclusive means response in the unintended direction; inactive means score below 0.9.

What was measured:
THRA (gene 7067) [1] = molecular target: THRA (gene 7067) (UniProt P10827); test: TOX21_TRA_COA_Agonist_Followup_ratio: Tox21 Thyroid Hormone Receptor alpha Agonism through Coactivator Recruitment Follow-Up Assay, Ratio (AID 2283948; active means hit-call score of the fitted dose curve at least 0.9, where 1 is the maximum; inactive means score below 0.9)
Summary of the method: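 GST-TRa LBD 2.5 nM + 0.10% BSA + cpd; add fluorescein-SRC-2 200 nM, Tb-anti-GST 2 nM. TR-FRET ex 340, em 520/495 ratio. Norm: DMSO 0%, T3 100%; gain-of-signal fit.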

THRB (gene 7068) [2] = molecular target: THRB (gene 7068) (UniProt P10828); test: TOX21_TRB_COA_Agonist_Followup_ratio: Tox21 Thyroid Hormone Receptor beta Agonism through Coactivator Recruitment Follow-Up Assay, Ratio (AID 2283963; active means hit-call score of the fitted dose curve at least 0.9, where 1 is the maximum; inactive means score below 0.9)
Summary of the method: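 GST-TRb LBD 5.0 nM + 0.10% BSA + cpd; add fluorescein-SRC-2 200 nM / Tb anti-GST Ab 2 nM; TR-FRET ex 340, em 520:495; norm DMSO 0%, T3 100%.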

[3] = molecular target: Retinoic acid receptor RXR-alpha (Homo sapiens) (UniProt P19793); test: TOX21_TR_RXR_BLA_Agonist_Followup_ratio: Tox21 Thyroid Hormone Receptor beta Retinoid X Receptor alpha (RXRa) Agonism Beta-lactamase (BLA) Follow-Up Assay, Ratio (AID 2283968)
Summary of the method: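 RXRa-UAS-bla HEK293T cells, 5 h attachment at 37C/5% CO2, then 11 concentrations in triplicate for 16 h; 9-cis retinoic acid positive control. FRET-B/GCCF4-AM substrate 2 h at room temperature; 460:530 nm ratio, fitted for gain versus DMSO.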

[4] = TOX21_TR_RXR_BLA_Agonist_Followup_viability: Viability Assessment in the Tox21 Thyroid Hormone Receptor beta Retinoid X Receptor alpha (RXRa) Agonism Beta-lactamase (BLA) Follow-Up Assay (AID 2283970)
Summary of the method: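 RXRa-UAS-bla HEK293T cells, 2,500/well in phenol red-free DMEM with 2% charcoal-stripped FBS, dosed for 16 h at 37C. Viability measured by CellTiter-Glo ATP luminescence; fitted bidirectionally against DMSO baseline, loss of signal indicating cytotoxicity.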

[5] = molecular target: Nucleoli Translocation, AR (gene 367) (UniProt P10275); test: UPITT_HCI_U2OS_AR_TIF2_Nucleoli_Antagonist: University of Pittsburgh U2OS Androgen Receptor-Transcriptional Intermediary Factor 2 (AR-TIF2) Antagonism High Content Imaging Assay for Nucleoli Translocation (AID 2283997)
Summary of the method: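 Measured quantity was AR-RFP fluorescence localized to nucleoli in engineered U2OS cells also bearing TIF2-GFP, acquired on automated high-content imagers. Primary testing used 20 uM compound; actives were confirmed in triplicate wells.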

[6] = molecular target: Ratio of Nucleoli Translocation and Cytoplasm, AR (gene 367) (UniProt P10275); test: UPITT_HCI_U2OS_AR_TIF2_Nucleoli_Cytoplasm_Ratio_Antagonist: University of Pittsburgh U2OS Androgen Receptor-Transcriptional Intermediary Factor 2 (AR-TIF2) Antagonism High Content Imaging Assay for Ratio of Nucleoli Translocation and Cytoplasm (AID 2283999);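 further: antagonists lower the DHT-driven ratio of nucleolar to cytoplasmic red signal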
Summary of the method: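 U2OS cells co-expressing RFP-tagged human AR and GFP-tagged TIF2, antagonist mode with DHT as baseline. Nucleolar-to-cytoplasmic red fluorescence ratio imaged by high-content microscopy; final compound 20 uM (0.2% DMSO) primary, 0.195–50 uM (0.5% DMSO) concentration-response.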

THRB (gene 7068) [7] = molecular target: THRB (gene 7068) (UniProt P10828); test: TOX21_TRB_BLA_Agonist_Followup_ratio: Tox21 Thyroid Hormone Receptor beta Agonism Beta-lactamase (BLA) Follow-Up Assay, Ratio (AID 2283954)
Summary of the method: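 Human TRβ LBD–GAL4 DBD fusion in GeneBLAzer UAS-bla HEK293T cells; 11 concentrations in triplicate, 18 h at 37°C/5% CO2, T3 as agonist control. CCF4-AM substrate 2 h at room temperature; 460:530 nm ratio fitted for gain of signal versus DMSO.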

[8] = CCTE_Harrill_HTTr_Viability_MCF7: CCTE's 6-hour Cell Viability Assessment for the High-Throughput Transcriptomics (HTTr) Platform, in MCF-7 cells cultured in DMEM + 10% fetal bovine serum, Harrill Lab (AID 2284010; active means hit-call score of the fitted dose curve at least 0.9, where 1 is the maximum; inactive means score below 0.9)
Summary of the method: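 MCF-7 cells in DMEM + 10% FBS, 384-well, exposed 6 h to an eight-point dilution series. Membrane integrity scored by high-content imaging of propidium iodide exclusion; bidirectional fit versus DMSO.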

[9] = molecular target: Nucleoli Translocation, AR (gene 367) (UniProt P10275); test: UPITT_HCI_U2OS_AR_TIF2_Nucleoli_Agonist: University of Pittsburgh U2OS Androgen Receptor-Transcriptional Intermediary Factor 2 (AR-TIF2) Agonism High Content Imaging Assay for Nucleoli Translocation (AID 2283998)
Summary of the method: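 RFP-AR / GFP-TIF2 cells; cpds diluted in serum-free medium; single-point screen 20 uM final (0.2% DMSO), actives confirmed in triplicate; conc-response 0.195–50 uM final (0.5% DMSO). Readout: nucleolar red fluorescence, positive direction vs DMSO.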

[10] = molecular target: Ratio of Nucleoli Translocation and Cytoplasm, AR (gene 367) (UniProt P10275); test: UPITT_HCI_U2OS_AR_TIF2_Nucleoli_Cytoplasm_Ratio_Agonist: University of Pittsburgh U2OS Androgen Receptor-Transcriptional Intermediary Factor 2 (AR-TIF2) Agonism High Content Imaging Assay for Ratio of Nucleoli Translocation and Cytoplasm (AID 2284000);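 further: hits raise the red nucleolar to cytoplasm ratio above vehicle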
Summary of the method: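 Read-out first: nucleolar-to-cytoplasm ratio of red (AR-RFP) signal, quantified by high-content imaging in U2OS cells co-expressing TIF2-GFP. Activity is scored as signal increase over DMSO. Single-point screening used 20 uM final (0.2% DMSO).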

[11] = CCTE_Shafer_MEA_acute_spike_number: CCTE's Neural Acute Assay for Total Number of Spikes, Shafer Lab (AID 2284008; active means hit-call score of the fitted dose curve at least 0.9, where 1 is the maximum; inactive means score below 0.9)
Summary of the method: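 Rat cortical cultures, DIV 13/15, 37 C. 40 min baseline rec, cpd 0.03-40 uM, 40 min post-dose rec. Band-pass 300-5000 Hz, spike threshold 8x rms; % change in spike count per well, DMSO neg ctrl, loss-of-signal fit.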

[12] = CCTE_Shafer_MEA_acute_firing_rate_mean: CCTE's Neural Acute Assay for Mean Firing Rate, Shafer Lab (AID 2284009; active means hit-call score of the fitted dose curve at least 0.9, where 1 is the maximum; inactive means score below 0.9;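 further: analyzed for loss of signal so actives lower firing rate relative to DMSO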)
Summary of the method: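 Percent change in well-mean firing rate was derived from extracellular spikes detected at 8x rms noise (300-5000 Hz band-pass) before and after a 40-min compound exposure. Cultures were primary rat cortical neurons, tested at 0.03-40 uM.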

[13] = molecular target: Thyroid hormone receptor alpha (Rattus norvegicus) + Thyroid hormone receptor beta (Rattus norvegicus) (UniProt P18113+P63059); test: TOX21_TR_LUC_GH3_Antagonist_Followup: Tox21 GH3 Thyroid Hormone Receptor Antagonism Luciferase Follow-Up Assay (AID 2283942)
Summary of the method: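 Confirmatory qHTS, antagonist mode: T3 (1.0 nM final) + test cpd, 15 conc, 92 uM–5nM final, GH3 rat pituitary line, 24 h, 37C. Luc reporter, RLU vs DMSO.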

THRA (gene 7067) [14] = molecular target: THRA (gene 7067) (UniProt P10827); test: TOX21_TRA_COA_Antagonist_Followup_ratio: Tox21 Thyroid Hormone Receptor alpha Antagonism through Coactivator Recruitment Follow-Up Assay, Ratio (AID 2283953)
Summary of the method: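 520:495 nm emission ratio (excitation 340 nm) reports fluorescein-SRC-2 peptide recruitment to GST-TRα LBD by TR-FRET with Tb anti-GST antibody. Values were normalized to DMSO (0%) and T3 control wells (100%); loss of signal indicated antagonism.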

THRB (gene 7068) [15] = molecular target: THRB (gene 7068) (UniProt P10828); test: TOX21_TRB_BLA_Antagonist_Followup_ratio: Tox21 Thyroid Hormone Receptor beta Antagonism Beta-lactamase (BLA) Follow-Up Assay, Ratio (AID 2283958)
Summary of the method: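 HEK293T cells with a GAL4-TRb LBD fusion and UAS-bla reporter, 3,000 cells/well in phenol red-free DMEM with 2% charcoal-stripped FBS. Exposed 18 h at 37C to 11 concentrations in triplicate; CCF4 460:530 nm ratio after 2 h, DMSO-referenced.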

[16] = TOX21_TRB_BLA_Antagonist_Followup_viability: Viability Assessment in the Tox21 Thyroid Hormone Receptor beta Antagonism Beta-lactamase (BLA) Follow-Up Assay (AID 2283961)
Summary of the method: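 Viability read as CellTiter-Glo ATP luminescence (loss of signal = cytotoxicity) in the same plates as the TRβ-bla readout. TRβ-LBD/GAL4 UAS-bla HEK293T cells were exposed to compounds, 11 concentrations in triplicate, for 18 h at 37C/5% CO2.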

THRB (gene 7068) [17] = molecular target: THRB (gene 7068) (UniProt P10828); test: TOX21_TRB_COA_Antagonist_Followup_ratio: Tox21 Thyroid Hormone Receptor beta Antagonism through Coactivator Recruitment Follow-Up Assay, Ratio (AID 2283967)
Summary of the method: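 Test compound was incubated with 5.0 nM GST-TRβ LBD in 0.10% BSA. Then 200 nM fluorescein-SRC-2 peptide and 2 nM terbium anti-GST antibody were added. TR-FRET (520:495 nm) was measured and normalized to DMSO and T3 controls.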

[18] = TOX21_TR_RXR_BLA_Antagonist_Followup_viability: Viability Assessment in the Tox21 Thyroid Hormone Receptor beta Retinoid X Receptor alpha (RXRa) Antagonism Beta-lactamase (BLA) Follow-Up Assay (AID 2283979)
Summary of the method: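 Follow-up compounds (11 concentrations, triplicate) were incubated 16 h at 37C/5% CO2 with HEK293T RXRa-bla cells seeded at 2,500/well in charcoal-stripped-serum medium. ATP content by CellTiter-Glo luminescence gave viability; curves fitted in both directions against DMSO.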

DIO1 (gene 1733) = test: CCTE_GLTED_hDIO1: CCTE's human Deiodinase 1 (DIO1) Inhibition Assay, Great Lakes Toxicology and Ecology Division (GLTED) Lab (AID 2283987);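 further: isolated human DIO1 enzyme in a cell-free setup rather than cells; enzyme activity read as free iodide liberated from substrate via Sandell-Kolthoff colorimetry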
Summary of the method: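 Steps: human DIO1 enzyme plus test chemical, 3 h incubation; free iodide then quantified in a second Sandell-Kolthoff step by absorbance. DMSO served as negative control and baseline.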

[19] = molecular target: Retinoic acid receptor RXR-alpha (Homo sapiens) (UniProt P19793); test: TOX21_TR_RXR_BLA_Antagonist_Followup_ratio: Tox21 Thyroid Hormone Receptor beta Retinoid X Receptor alpha (RXRa) Antagonism Beta-lactamase (BLA) Follow-Up Assay, Ratio (AID 2283972)
Summary of the method: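 Beta-lactamase reporter readout as cleaved/uncleaved substrate ratio (460:530 nm) after 2 h substrate loading at room temperature. GAL4-RXRa bla HEK293T cells were exposed 16 h at 37C to 11-point compound series; loss of signal scored against DMSO baseline.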

Measured: AC50

Chain of THRB (gene 7068) (P10828 whole entry, looked up, the tested form may be a part): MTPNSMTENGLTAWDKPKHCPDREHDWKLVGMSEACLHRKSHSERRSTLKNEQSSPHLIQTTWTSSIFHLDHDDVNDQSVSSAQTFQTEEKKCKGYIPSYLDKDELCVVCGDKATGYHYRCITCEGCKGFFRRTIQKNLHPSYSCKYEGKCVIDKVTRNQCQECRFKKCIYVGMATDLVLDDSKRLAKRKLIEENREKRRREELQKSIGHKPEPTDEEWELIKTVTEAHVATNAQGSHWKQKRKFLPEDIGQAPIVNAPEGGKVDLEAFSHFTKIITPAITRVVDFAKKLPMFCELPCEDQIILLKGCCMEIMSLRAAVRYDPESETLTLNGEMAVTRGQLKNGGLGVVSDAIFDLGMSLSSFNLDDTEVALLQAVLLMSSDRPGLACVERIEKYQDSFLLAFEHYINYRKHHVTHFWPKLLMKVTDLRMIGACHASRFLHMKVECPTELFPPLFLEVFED
Chain of THRA (gene 7067) (P10827 whole entry, looked up, the tested form may be a part): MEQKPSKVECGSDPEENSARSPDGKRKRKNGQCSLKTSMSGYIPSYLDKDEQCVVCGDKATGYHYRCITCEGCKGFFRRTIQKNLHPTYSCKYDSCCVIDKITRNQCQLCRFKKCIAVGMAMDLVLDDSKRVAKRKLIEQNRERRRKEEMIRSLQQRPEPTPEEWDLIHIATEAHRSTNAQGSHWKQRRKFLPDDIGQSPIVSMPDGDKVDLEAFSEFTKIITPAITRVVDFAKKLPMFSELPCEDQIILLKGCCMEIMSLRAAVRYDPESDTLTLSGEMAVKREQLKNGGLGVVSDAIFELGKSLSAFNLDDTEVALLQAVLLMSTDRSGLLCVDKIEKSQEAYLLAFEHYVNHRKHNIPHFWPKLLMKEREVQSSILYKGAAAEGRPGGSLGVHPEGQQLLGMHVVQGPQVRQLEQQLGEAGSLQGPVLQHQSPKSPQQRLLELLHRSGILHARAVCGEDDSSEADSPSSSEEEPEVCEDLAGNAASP
Chain of Retinoic acid receptor RXR-alpha (Homo sapiens) (P19793 whole entry, looked up, the tested form may be a part): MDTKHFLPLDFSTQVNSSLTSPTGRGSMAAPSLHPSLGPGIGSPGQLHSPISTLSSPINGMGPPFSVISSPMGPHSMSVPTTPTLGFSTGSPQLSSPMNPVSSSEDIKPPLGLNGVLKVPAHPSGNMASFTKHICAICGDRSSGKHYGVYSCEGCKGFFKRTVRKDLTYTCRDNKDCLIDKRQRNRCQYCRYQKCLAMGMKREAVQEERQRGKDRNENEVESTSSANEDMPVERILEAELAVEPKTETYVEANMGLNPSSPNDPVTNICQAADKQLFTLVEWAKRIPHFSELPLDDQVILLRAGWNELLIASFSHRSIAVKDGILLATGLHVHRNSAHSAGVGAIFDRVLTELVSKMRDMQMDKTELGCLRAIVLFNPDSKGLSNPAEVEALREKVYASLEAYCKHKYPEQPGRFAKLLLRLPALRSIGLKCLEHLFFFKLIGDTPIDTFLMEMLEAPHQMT
Chain of Ratio of Nucleoli Translocation and Cytoplasm, AR (gene 367) (P10275 whole entry, looked up): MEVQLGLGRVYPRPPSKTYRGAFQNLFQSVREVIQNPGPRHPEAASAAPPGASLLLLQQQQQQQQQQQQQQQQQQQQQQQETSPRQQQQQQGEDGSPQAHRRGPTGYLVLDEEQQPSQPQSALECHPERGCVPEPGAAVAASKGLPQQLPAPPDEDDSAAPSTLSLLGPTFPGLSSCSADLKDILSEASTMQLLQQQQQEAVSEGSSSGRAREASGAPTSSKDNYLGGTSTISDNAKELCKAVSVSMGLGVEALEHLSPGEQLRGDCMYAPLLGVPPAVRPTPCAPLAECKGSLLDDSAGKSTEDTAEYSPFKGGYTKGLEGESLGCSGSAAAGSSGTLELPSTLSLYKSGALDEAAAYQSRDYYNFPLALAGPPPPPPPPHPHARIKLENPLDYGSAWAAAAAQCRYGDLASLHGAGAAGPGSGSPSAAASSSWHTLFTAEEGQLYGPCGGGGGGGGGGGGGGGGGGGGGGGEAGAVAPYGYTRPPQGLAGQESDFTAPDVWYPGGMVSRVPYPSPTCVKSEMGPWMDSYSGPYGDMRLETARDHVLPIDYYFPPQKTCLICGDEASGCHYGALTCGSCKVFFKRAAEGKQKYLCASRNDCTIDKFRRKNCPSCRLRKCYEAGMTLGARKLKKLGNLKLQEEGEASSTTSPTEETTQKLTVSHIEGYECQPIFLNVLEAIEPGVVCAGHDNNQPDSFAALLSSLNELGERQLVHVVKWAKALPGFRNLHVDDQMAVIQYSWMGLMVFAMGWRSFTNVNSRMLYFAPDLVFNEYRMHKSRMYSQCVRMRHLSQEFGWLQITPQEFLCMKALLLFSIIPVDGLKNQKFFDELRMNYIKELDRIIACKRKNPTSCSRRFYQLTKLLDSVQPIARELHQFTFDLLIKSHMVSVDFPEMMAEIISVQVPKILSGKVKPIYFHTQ
Chain of Nucleoli Translocation, AR (gene 367) (P10275 whole entry, looked up): as above

C[Si](C)O[Si](C)(C)O[Si](C)(C)O[Si](C)C
inactive: THRA (gene 7067) [1] | THRB (gene 7068) [2] | [3] | [4]

CCCc1ccc(OC)cc1
inactive: [5] | [6]

CCCCCCC(O)CO (configuration not stated)
inactive: THRA (gene 7067) [1] | THRB (gene 7068) [7] | THRB (gene 7068) [2] | [3] | [4] | [8]

CC(C)=CCC[C@H](C)CCO
inactive: [5] | [9] | [6] | [10]

NC(CO)(CO)CO
active: THRA (gene 7067) [1] 40.6 µM
inactive: THRB (gene 7068) [7] | THRB (gene 7068) [2] | [3] | [4]

O=C1CCCN1CCO
inactive: [11] | [12]

c1cc(N(CC2CO2)CC2CO2)ccc1OCC1CO1 (configuration not stated)
inactive: THRA (gene 7067) [14] | THRB (gene 7068) [15] | [16] | THRB (gene 7068) [17] | [18]
active: [13] 60.9 µM

CN1C(=O)N(C)C(O)C1O (configuration not stated)
inactive: [11] | [12]

CCO[Si](C)(OCC)OCC
inactive: [11] | [12]

C=C[Si](OC(C)=O)(OC(C)=O)OC(C)=O
inactive: [11] | [12]

CO[Si](OC)(OC)c1ccccc1
inactive: [11] | [12]

O=C(c1ccc(O)cc1)c1ccc(O)cc1O
inactive: [11] | [12]

CC(CC=O)CCCC(C)(C)O (configuration not stated)
inactive: [5] | [9] | [6] | [10]

Cc1ccc(N/N=c2\c(=O)cc/c(=N/Nc3ccc(S(=O)(=O)O)cc3)c2=O)c(C)c1
active: DIO1 (gene 1733) 46.6 µM

Oc1ccc(Cl)cc1Cc1cc(Cl)ccc1O
active: [13] 18.7 µM | THRB (gene 7068) [15] 38.3 µM | [16] 23.5 µM | THRB (gene 7068) [17] 38.3 µM | [19] 38.3 µM | [18] 5.34 µM | DIO1 (gene 1733) 99.8 µM | [5] 12.1 µM | [9] 1.77 µM | [6] 16.3 µM
inactive: THRA (gene 7067) [14] | [10] | [8]
